From PubChem BioAssay AID485298 (National Center for Advancing Translational Sciences (NCATS), 2010)
Several values for one entry are separate records, joined by “and”; a condition that tells them apart may be missing. Identical values can stand only once. Hit rate of the full screen: of about 320,000 compounds, about 740 (0.23%) were called active. Inconclusive results (about 2%) are left out. Calls come from the whole dose curve; as a rule, active = well fitted activation curve with a large enough effect; inconclusive = small, poorly fitted or top-dose-only effect; inactive = no such curve, though single readings can be large or run the other way. The full list was thinned out, with actives kept by preference. More than one record can exist for a structure, and the calls need not agree.

assay: qHTS Assay for Small Molecule Inhibitors of Mitochondrial Division or Activators of Mitochondrial Fusion; note: nearly all actives have a fitted effect of over 45% in size; for growth rescue (activation): % of control where 0% means no effect; details: S. cerevisiae fusion-defective mutant growth rescue, CellTiterGlo 48 h; series mostly up to 46.1 µM; growth rescue (activation): at the top concentration
Text: NIH Chemical Genomics Center [NCGC] NIH Molecular Libraries Probe Production centers Network [MLPCN] MLPCN Grant: MH081279-01 Assay Submitter (PI): Jodi M. Nunnari NCGC Assay Overview: The budding yeast S. cerevisiae is a powerful system to study mitochondrial fusion. Unlike other organisms, yeast cells without functional mitochondrial DNA (mtDNA) can be propagated and studied as long as they maintain a mitochondrial compartment and are provided with a fermentable carbon source. When mitochondrial fusion is blocked in yeast, mitochondrial tubules rapidly fragment and division continues unopposed. Under conditions where fusion is compromised in mammalian cells, nearly identical changes in mitochondrial structure have been observed. Thus, these findings indicate that steady state mitochondrial structure in cells is a characteristic and specific indicator of fusion activity. Mounting evidence has pointed to a connection between mitochondrial dynamics and apoptosis in mammalian cells. These studies indicate that in mammalian cells mitochondrial dynamics are more integrated into cellular processes than in yeast cells and have evolved not only to distribute the organelle but also to aid in the regulation of cellular homeostasis. Mitochondrial fusion proteins attenuate apoptosis by inhibiting the release of cytochrome c from mitochondria, in part by controlling cristae structures. Thus, small molecules that inhibit mitochondrial […] may promote apoptosis and potentially act as novel chemotherapeutics and stimulation of apoptosis has become an attractive target of anti-cancer therapies. To identify inhibitors of mitochondrial division, we exploit the growth phenotypes of mitochondrial fusion-defective mutants. The temperature sensitive fusion alleles, such as fzo1-1 and mgm1-5, cause mitochondrial membranes to fragment in cells under non-permissive conditions and cells lose mtDNA, and are unable to grow in the presence of non-fermentable carbon source glycerol. Inhibiting mitochondrial division rescues growth. We have developed and optimized a luminescence cell viability assay in 1536 well format for the identification of inhibitors in the yeast mitochondrial fusion-defective assay.
The yeast glycerol stocks where kindly supplied by the laboratory of Dr. Jodi Nunnari, University of California, Davis. All yeast glycerol stock solutions were stored in single use aliquots at -80C. The CellTiterGlo luminescence reagent, containing luciferase and luciferin, were purchased from Promega, and the reagents were stored according to manufacturer's instructions. The Buffer components for the YPEG yeast growth medium were purchased from Sigma-Aldrich (St. Louis, MO). YPEG growth medium: 1% (w/v) yeast extract, 2% (w/v) Bacto-peptone, 3% Ethanol, 3% glycerol, 0.4mM Tryptophan, 0.36mM Adenine. qHTS Assay Protocol: 1.#Dispense 2.5 ul yeast growth medium per 1536 well plate. 2.#Transfer 23 nl per well of compound to plate. 3.#Dispense 2.5 ul yeast solution at appropriate seeding density per well. 4.#Incubate for 48 hours at 37C. 5.#Dispense 5 ul of CellTiterGlow solution per well. 6.#Incubate at ambient for 10 minutes. 7.#Read using bio-luminescence protocol on Viewlux.
Potency is the fitted concentration of half-maximal effect.

| Compound | growth rescue (activation) | Potency |
| --- | --- | --- |
| CCC(C)C(NC(=O)C1CCC(=O)N1C(=O)OCc1ccccc1)C(=O)NC(C(=O)N1CCCC1C(N)=O)C(C)CC (configuration not stated) | 2.2% (inactive) | – |
| Cc1cc(C(=O)Nc2nnc(C3CC3)s2)c(C)s1 | 8.28% (inactive) | – |
| CCOC(=O)C1=C(c2ccccc2)NC(=O)NC1c1cc(OC)c(OC)cc1OC (configuration not stated) | 5.15% (inactive) | – |
| O=C(CCNC(=O)c1ccccc1)Nc1nc2ccccc2s1 | -3.72% (inactive) | – |
| CCCC(C)C(=O)OCC(=O)Nc1c(Br)cc(C)cc1Br (configuration not stated) | 0.339% (inactive) | – |
| CC(CN1CCOCC1)OC(=O)c1ccc(C(C)(C)C)cc1 (configuration not stated) | 6.51% (inactive) | – |
| Oc1cc2c(cc1O)CN(C(=S)NCCc1ccc(Cl)cc1)CCC2 | – | inactive and 18.4 µM (active) |
| c1n[nH]c(NCc2ccc3c(c2)OCO3)n1 | -5.05% (inactive) | – |
| Nc1c(C(=O)OCC(=O)Nc2ccc(OC(F)F)cc2)[nH]c(=O)[nH]c1=O | -0.106% (inactive) | – |
| CCOC(=O)c1c(CNCc2ccccc2F)c2sc(C)cc2n1C | -0.808% (inactive) | – |
| CCCC[C@]12Cc3cc(OC)c(OC)cc3C(O1)C1=C(CC3(CCCCC3)OC1=O)O2 | -0.167% [at 9.22 µM] (inactive) | – |
| CCOc1ccc(/C=N/OCC(=O)NCc2cccs2)cc1 | -9.69% (inactive) | – |
| O=C(COC(=O)c1ccccc1NC(=O)c1ccco1)Nc1ccc2c(c1)OC(F)(F)O2 | -3.36% (inactive) | – |
| C[C@H](NC(=O)c1ccccc1)C(=O)OCC(=O)c1c[nH]c2ccccc12 | -0.566% (inactive) | – |
| CN(c1ccccc1)S(=O)(=O)c1cc(C(=O)Nc2nc3ccccc3[nH]2)ccc1Cl | – | 12.6 µM (active) |
| O=C(CN1C(=O)S/C(=C\c2ccccc2F)C1=O)NCCCn1ccnc1 | 0.524% (inactive) | – |
| CCOC(=O)/C=C/C(=O)OCC(=O)NC(c1ccccc1)c1ccccc1 | -0.211% (inactive) | – |
| COc1ccc(OCCNS(=O)(=O)Cc2ccccc2)cc1 | -4.23% (inactive) | – |
| Cn1c(=O)c2c(n3c4ccccc4nc13)NC(=O)CC2c1cccc(Cl)c1 (configuration not stated) | -2.06% (inactive) | – |
| CC(=O)/C(C)=N/O | – | 20.6 µM (active) |
| COc1cccc(/C=C2\Sc3ccc(C(=O)NCC4CCCO4)cc3N(C)C2=O)c1 (configuration not stated) | – | 17.8 µM (active) |
| CC(C)C(=O)Nc1ccc2c3c(cccc13)CC2 | -2.47% (inactive) | – |
| CN(C)c1cc2c(Nc3ccc4c(cnn4Cc4ccccc4)c3)ncnc2cn1 | – | 18.4 µM (active) |
| NC(N)=Nc1nc2ccc(Br)cc2c(=O)[nH]1 | 3.53% (inactive) | – |
| Cn1c2cc(B(O)O)sc2c2cnn(Cc3ccccc3F)c(=O)c21 | -0.837% (inactive) | – |
| Cc1ccc(S(=O)(=O)/N=C(/NC(=S)Nc2c(C)n(C)n(-c3ccccc3)c2=O)c2ccccc2)cc1 | 0.193% (inactive) | – |

| Compound | growth rescue (activation) | Potency |
| --- | --- | --- |
| OCCn1c(-c2ccccc2)csc1=Nc1ccccc1 | – | 11.2 µM (active) |
| CC1CN/C(=C\C(=O)c2ccc(Br)cc2)C(=O)N1 (configuration not stated) | – | 12.6 µM (active) |
| O=C(O)CCN(Cc1ccccc1)S(=O)(=O)c1c(Cl)cccc1Cl | 22.5% (inactive) | – |
| Cc1nnnn1/C(=C\c1ccccc1)C(=O)OCC(=O)N1CC2(C)CC1CC(C)(C)C2 (configuration not stated) | -8.27% (inactive) | – |
| Cn1cc(CCC(=O)NCc2ccc3c(c2)OCO3)c2ccccc21 | 4.45% (inactive) | – |
| CC(=O)Nc1cccc(Nc2nc(-c3cccs3)nc3ccccc23)c1 | 27.5% (inactive) | – |
| Cc1cccc(-c2nc(Nc3ccc(O)cc3)c3ccccc3n2)c1 | – | 35.5 µM (active) |
| CS(=O)(=O)N1CCN=C1SCc1ccc(F)cc1 | 4.07% (inactive) | – |
| COc1cc(C2CC(=O)c3cnc(NC(C)=O)nc3C2)cc(OC)c1OC (configuration not stated) | 0.0051% (inactive) | – |
| CSCC(NS(=O)(=O)c1ccc(C)cc1)C(=O)O (configuration not stated) | 1.27% (inactive) | – |
| CC(C)Nc1ncnc2c1nnn2Cc1ccccc1 | 2.53% (inactive) | – |
| CCCN1C(=O)C(O)(CC(=O)c2ccc(CC)cc2)c2cc(Br)ccc21 (configuration not stated) | 0.908% (inactive) | – |
| CCOC(=O)C(=CNNc1ccsc1C(=O)OC)C(=O)OCC | -8.56% (inactive) | – |
| CC1CCCCC1NC(=O)CO/N=C/c1ccc(OC(F)F)cc1 (configuration not stated) | -0.219% (inactive) | – |
| CN(C)CCN=c1cc(-c2ccccc2)oc2ccc(Cl)cc12 | -3.04% (inactive) | – |
| CC(=O)c1cccc(NC(=O)C2CCCN2S(=O)(=O)c2cccc3nsnc23)c1 (configuration not stated) | -1.28% (inactive) | – |
| Nc1ccc(Nc2cc(O)c3ncccc3c2)cc1 | -3.21% (inactive) | – |
| Cc1cc(-c2nnc(CCC(=O)NC(c3ccccc3)c3ccccc3)o2)no1 | 2.21% (inactive) | – |
| O=C(Nc1ncc2c(n1)CC(c1ccco1)CC2=O)c1ccc(Cl)cc1 (configuration not stated) | 6.99% (inactive) | – |
| O=C(C1CCCN(S(=O)(=O)c2ccccc2)C1)N1CCN(c2ccc(F)cc2)CC1 (configuration not stated) | – | 3.98 µM (active) |
| CCOC(=O)N1CCN(C(=O)COC(=O)c2cccc(S(C)(=O)=O)c2)CC1 | 1.09% (inactive) | – |
| CC1(C)C/C(=C(/C#N)C(N)=O)CCO1 | -4.67% (inactive) | – |
| COc1cccc(-n2c(=O)c3c(C)c(C(=O)N(C)C)sc3n(CC(=O)NCCc3ccc(OC)c(OC)c3)c2=O)c1 | -2.48% (inactive) | – |
| O=C(O)C(NS(=O)(=O)c1cccc2nsnc12)c1ccccc1 (configuration not stated) | 0.207% (inactive) | – |
| CCCCNC(=O)C1CCC(CNS(=O)(=O)c2ccc(NC(C)=O)cc2)CC1 (configuration not stated) | -18.1% (inactive) | – |
| C=C(C)C1CC=C(C)/C(=N\NC(=O)CNc2ccccc2OC)C1 (configuration not stated) | 24.6% (inactive) | – |
